PubChem BioAssay (NCATS)
“And” between values parts separate entries of the source, which are not always exact repeats. Equal entries are not always repeated. Results filed as inconclusive are left out. Where a structure was tested more than once in an assay, its records may differ in their call. The source made the active and inactive calls. Unless noted, calls follow the shape of the dose curve; as a rule, active = well fitted curve in either direction with a large enough effect (not every such curve was filed as active); inconclusive = small, poorly fitted or top-dose-only effect, or another doubt; inactive = flat fitted curve, though single readings scatter.

Tests used:
[1] = AP1 Signaling Pathway (AID 357); conditions: ME-180 AP-1-bla reporter, EGF-induced, beta-lactamase ratio, 5 h;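 also: ME-180 reporter cells stimulated with EGF at its EC50 level; % is scaled to controls: 0 for no effect and ±100 for the full control effect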
Outline: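 Modulation of EGF-driven AP-1 transcription was assessed with a beta-lactamase reporter in ME-180 cells. Compound and EC50 EGF were co-incubated 5 hours at 37 °C before 2.5-hour CCF4 loading at room temperature and dual-emission reading.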

[2] = target: Cytochrome P450 1A2 (Homo sapiens) (UniProt P05177); assay: p450-cyp1a2 (AID 410; calls by dose curve; also: potency is read from the fitted curve at half-maximal effect;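 as to activity change, negative = inhibition: -100% = full effect of reference inhibitor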); conditions: recombinant CYP1A2, luciferin-ME demethylation, luminescence; series mostly up to 57 µM
Outline: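 Read-out is luminescence from luciferin produced by CYP1A2 demethylation of Luciferin-ME (100uM, at Km). Detection reagent stopped the 60 min NADPH-dependent reaction; signals were normalized to 57 uM furafylline.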

[3] = NFAT Signaling Pathway (AID 444); conditions: Jurkat NFAT-bla M1, carbachol, beta-lactamase ratio, 5 h;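 also: carbachol stimulus at about its EC50 of 1 µM final; % is scaled to controls: 0 for no effect and ±100 for the full control effect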
Outline: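 Jurkat cells carrying an NFAT-driven β-lactamase reporter and co-transfected muscarinic M1 receptor were treated with compound plus carbachol (1 uM final, an EC50 level) for 5 h at 37 °C. CCF4 loading followed for 1 h at RT; 460/530 nm ratio gave %activity.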

[4] = Stat Signaling Pathway (AID 446); conditions: ME-180 (cervical carcinoma) SIE beta-lactamase reporter, IL-6 stimulated, 5 h;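 also: ME-180 cervical cancer cells given 40 pM IL-6 alongside compound; SIE-controlled beta-lactamase reporter measured as 460/530 nm FRET emission ratio; % is scaled to controls: 0 for no effect and ±100 for the full control effect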
Outline: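 Overnight-plated ME-180 cells bearing a STAT Inducible Element beta-lactamase reporter; 5 h co-exposure to compound and 40 pM IL-6; values normalized to 300 pM IL-6 and 125 nM JAK inhibitor controls.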

[5] = target: Glucocorticoid receptor (Homo sapiens) (UniProt P04150); assay: GR-GFP Redistribution (AID 450;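 active = compounds whose dose series gives a full or clear partial fitted curve of increased nuclear translocation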; also: potency is read from the fitted curve at half-maximal effect); conditions: U2OS GR-GFP nuclear translocation, laser cytometry, 2 h
[6] = target: Glucocorticoid receptor (Homo sapiens) (UniProt P04150); assay: GR-EFC Redistribution (AID 451; calls by dose curve; also: potency is read from the fitted curve at half-maximal effect); conditions: CHO-K1 GR-EFC translocation, beta-gal luminescence, 2 h
Outline: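 CHO-K1 cells stably expressing nuclear-localized β-gal enzyme acceptor and GR fused C-terminally to the enzyme donor fragment; ligand-driven nuclear translocation restores β-gal by complementation. Compounds titrated up to 46 uM final, 2 h at 37 °C; luminescence read.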

[7] = target: Mitogen-activated protein kinase 10 (Mus musculus) (UniProt Q61831); assay: JNK3 AlphaScreen Assay (AID 530); conditions: JNK3 lysate, c-Jun phosphorylation; series mostly up to 57.1 µM;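 also: kinase came from lysate of stimulated human HepG2 cells; signal reports phosphorylation of biotinylated GST-cJun 1-79 at Ser73 with 10 µM ATP; % is scaled to controls: 0 for no effect and ±100 for the full control effect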
Outline: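 Biotinylated GST-cJun(1-79) served as substrate for JNK3 in HepG2 lysates stimulated with IL-1beta and TNF-alpha. ATP was 10 uM final, pH 7.6. Ser73 phosphorylation was quantified by AlphaScreen (680 nm excitation).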

[8] = Cell Viability - BJ (AID 421; calls by dose curve;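 also: potency is read from the fitted curve at half-maximal effect; cells exposed to compound for 40 hours at 37 °C before readout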); conditions: BJ fibroblast viability, qHTS
Outline: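 Quantitative HTS: ATP depletion in BJ cells after 40 hr compound exposure in complete culture medium, detected with CellTiter-Glo; AC50 from standard Hill fits.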

[9] = Cell Viability - Jurkat (AID 426;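 active = dose-dependent loss of cell ATP signal giving a full or clear fitted curve, ranked by lower potency value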;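 also: potency is read from the fitted curve at half-maximal effect; cells exposed to compound for 40 hours at 37 °C before ATP read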); conditions: qHTS
Outline: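 Cytotoxicity was scored as loss of cellular ATP, measured by luciferase-based luminescence, in Jurkat clone E6-1 cells after 40 h compound treatment; tamoxifen and doxorubicin served as positive controls.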

[10] = Cell Viability - Hek293 (AID 427;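 active = compounds whose dose-response curve shows a full or clear partial loss of cell viability, called from curve shape rather than a numeric limit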;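 also: potency is read from the fitted curve at half-maximal effect; cells exposed to compound for 40 hours at 37 °C before reading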); conditions: qHTS
Outline: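 AC50 values derive from Hill-modelled concentration-response of ATP-based luminescence, normalized between DMSO-only and 100 uM tamoxifen controls. Cells were exposed in complete culture medium for 40 hr at 37 °C before detection.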

[11] = Cell Viability - HepG2 (AID 433; calls by dose curve;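 also: potency is read from the fitted curve at half-maximal effect; potency for ATP loss meaning cytotoxicity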); conditions: qHTS
Outline: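 Read-out is luciferase-based quantitation of cellular ATP as a measure of viable HepG2 cells after 40 h treatment at 37 °C. Signal decrease is scaled between DMSO-only and 100 uM tamoxifen controls, with AC50 fitted by the Hill equation.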

[12] = Cell Viability - MRC5 (AID 434; calls by dose curve;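 also: potency is read from the fitted curve at half-maximal effect; cells exposed to compound for 40 hours at 37 °C; potency reflects cytotoxicity seen as loss of intracellular ATP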); conditions: MRC5 lung fibroblast viability, qHTS
Outline: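 Decrease in intracellular ATP, quantified by luciferase light output, reflects compound toxicity toward MRC5 cells exposed for 40 hr in complete culture medium. Concentration-response curves, scaled between DMSO and 100 uM tamoxifen, gave AC50 values.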

[13] = Cell Viability - SK-N-SH (AID 435; calls by dose curve;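 also: potency is read from the fitted curve at half-maximal effect; compound exposure lasted 40 h at 37 °C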); conditions: SK-N-SH neuroblastoma cell viability qHTS
Outline: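 Luminescent ATP signal served as the viability read-out after 40 hours of compound treatment of human neuroblastoma SK-N-SH cells. Concentration-response data, scaled between DMSO and 100 uM tamoxifen, gave AC50 values by standard Hill modeling.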

[14] = Cell Viability - N2a (AID 540; active = well fitted curve in the direction sought with a large enough effect; an effect the other way counts as inactive or inconclusive;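 also: cells exposed to compound for 40 h at 37 °C; plate controls were DMSO alone for no effect and tamoxifen control for full effect; nearly all actives have a fitted effect of over 45% in size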); conditions: N2a mouse neuroblastoma cell viability; activity change, negative = cytotoxicity: at 92.2 µM (top of the series)
Outline: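 In this qHTS cytotoxicity screen, ATP-dependent luciferase luminescence reports viable N2a cells after a 40 hr compound exposure in complete culture medium. Potencies are AC50 values from standard Hill equation fits.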

[15] = Cell Viability - NIH 3T3 (AID 541; active = well fitted curve in the direction sought with a large enough effect; an effect the other way counts as inactive or inconclusive;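 also: plate controls were DMSO alone for no effect and tamoxifen positive control for full effect; nearly all actives have a fitted effect of over 25% in size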); conditions: NIH 3T3 cell viability, qHTS; activity change, negative = cytotoxicity: at 92.2 µM (top of the series)
Outline: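 In this cytotoxicity screen, acute toxicity is scored as an ATP drop measured by CellTiter-Glo in NIH 3T3 fibroblasts following a 40 hr, 37 °C incubation with compound.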

[16] = Cell Viability - HUV-EC-C (AID 542; active = well fitted curve in the direction sought with a large enough effect; an effect the other way counts as inactive or inconclusive; also: % is scaled to controls: 0 for no effect and ±100 for the full control effect; nearly all actives have a fitted effect of over 35% in size); conditions: HUV-EC-C endothelial cell viability, qHTS; series mostly up to 92.2 µM
Outline: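 Concentration-dependent ATP loss in HUV-EC-C cells is the measure. Exposure lasts 40 hr at 37 °C; luminescence follows CellTiter-Glo addition, and Hill fits give AC50.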

[17] = Cell Viability - H-4-II-E (AID 543; active = well fitted curve in the direction sought with a large enough effect; an effect the other way counts as inactive or inconclusive; also: % is scaled to controls: 0 for no effect and ±100 for the full control effect; nearly all actives have a fitted effect of over 35% in size); conditions: H-4-II-E rat hepatoma viability; series mostly up to 92.2 µM
Outline: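 AC50 from Hill-modelled qHTS concentration-response curves. H-4-II-E rat hepatoma cells in complete medium, 40 hr exposure at 37 °C, viability by CellTiter-Glo ATP luminescence.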

[18] = Cell Viability - SH-SY5Y (AID 544; active = well fitted curve in the direction sought with a large enough effect; an effect the other way counts as inactive or inconclusive;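 also: 0% = DMSO alone and -100% = 100 µM tamoxifen; nearly all actives have a fitted effect of over 55% in size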); conditions: SH-SY5Y neuroblastoma cell viability; viability change, negative = cytotoxic: at 92.2 µM (top of the series)
Outline: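 Quantitative HTS in SH-SY5Y neuroblastoma cells, 40 hr treatment at 37 °C, ATP content by luciferase luminescence; AC50 from Hill fits.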

[19] = Cell Viability - Renal Proximal Tubule (AID 545; active = well fitted curve in the direction sought with a large enough effect; an effect the other way counts as inactive or inconclusive;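 also: 0% = DMSO only and -100% = 100 µM tamoxifen; nearly all actives have a fitted effect of over 40% in size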); conditions: renal proximal tubule cells viability, primary cells of rat origin; activity change, negative = cytotoxicity: at 91.7 µM (top of the series)
Outline: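 Luminescent ATP signal (CellTiter-Glo) served as the viability read-out after 40 hr compound exposure of freshly isolated rat proximal tubule cells at 37 °C. Concentration-dependent ATP loss was fitted with the Hill equation to give AC50.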

[20] = target: Lysosomal acid glucosylceramidase (Homo sapiens) (UniProt P04062); assay: Glucocerebrosidase-p2 (AID 348; in the data active = potency below about 10 µM; also: potency is read from the fitted curve at half-maximal effect); conditions: purified GBA, blue fluorogenic substrate, 40 min
Outline: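 Normal human glucocerebrosidase (0.2 nM) with blue fluorogenic substrate (80 uM final) in citrate/phosphate pH 5.9 with 10mM sodium taurocholate, 0.01% tween-20; 40 min RT, NaOH/glycine stop; fluorescence Ex 365/Em 440; AC50 from a titration from 0.6 nM upwards.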

[21] = at 38 µM (top of the series) unless noted

Cytochrome P450 1A2 (Homo sapiens), sequence (P05177 whole entry, looked up): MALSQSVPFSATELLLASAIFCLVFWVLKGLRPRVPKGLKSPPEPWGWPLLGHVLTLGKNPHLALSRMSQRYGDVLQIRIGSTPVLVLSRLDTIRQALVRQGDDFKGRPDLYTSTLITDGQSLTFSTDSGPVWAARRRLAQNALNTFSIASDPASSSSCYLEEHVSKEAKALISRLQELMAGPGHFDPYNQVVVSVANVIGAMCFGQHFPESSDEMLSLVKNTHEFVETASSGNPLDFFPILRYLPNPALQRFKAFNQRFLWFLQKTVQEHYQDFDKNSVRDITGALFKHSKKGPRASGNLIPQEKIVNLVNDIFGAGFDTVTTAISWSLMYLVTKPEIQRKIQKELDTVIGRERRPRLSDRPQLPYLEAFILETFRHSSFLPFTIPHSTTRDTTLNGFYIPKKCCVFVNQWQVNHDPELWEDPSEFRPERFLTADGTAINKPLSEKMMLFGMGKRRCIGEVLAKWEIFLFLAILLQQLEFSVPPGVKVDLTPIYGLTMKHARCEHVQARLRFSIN
Glucocorticoid receptor (Homo sapiens), sequence (P04150 whole entry, looked up, the tested form may be a part): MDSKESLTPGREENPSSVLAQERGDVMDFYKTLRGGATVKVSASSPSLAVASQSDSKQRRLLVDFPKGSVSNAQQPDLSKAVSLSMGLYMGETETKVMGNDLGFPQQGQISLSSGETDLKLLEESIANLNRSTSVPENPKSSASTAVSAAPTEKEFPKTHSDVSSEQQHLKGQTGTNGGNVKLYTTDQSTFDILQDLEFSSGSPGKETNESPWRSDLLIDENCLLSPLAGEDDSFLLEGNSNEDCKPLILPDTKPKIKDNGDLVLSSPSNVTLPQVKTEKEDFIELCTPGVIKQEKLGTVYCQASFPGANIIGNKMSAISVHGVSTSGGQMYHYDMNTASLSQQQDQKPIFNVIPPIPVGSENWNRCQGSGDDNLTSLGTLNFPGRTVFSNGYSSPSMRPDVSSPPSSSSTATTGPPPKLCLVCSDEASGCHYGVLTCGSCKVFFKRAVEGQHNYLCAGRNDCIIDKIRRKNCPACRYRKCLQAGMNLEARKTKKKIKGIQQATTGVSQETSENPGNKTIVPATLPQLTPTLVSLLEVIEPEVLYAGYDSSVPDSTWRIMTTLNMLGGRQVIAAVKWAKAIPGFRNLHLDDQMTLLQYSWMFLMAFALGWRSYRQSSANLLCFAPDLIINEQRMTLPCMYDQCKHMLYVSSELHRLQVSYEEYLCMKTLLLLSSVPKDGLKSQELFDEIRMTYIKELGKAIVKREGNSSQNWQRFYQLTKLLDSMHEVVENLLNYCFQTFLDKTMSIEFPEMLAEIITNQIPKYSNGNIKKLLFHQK
Lysosomal acid glucosylceramidase (Homo sapiens), sequence (P04062 whole entry, looked up): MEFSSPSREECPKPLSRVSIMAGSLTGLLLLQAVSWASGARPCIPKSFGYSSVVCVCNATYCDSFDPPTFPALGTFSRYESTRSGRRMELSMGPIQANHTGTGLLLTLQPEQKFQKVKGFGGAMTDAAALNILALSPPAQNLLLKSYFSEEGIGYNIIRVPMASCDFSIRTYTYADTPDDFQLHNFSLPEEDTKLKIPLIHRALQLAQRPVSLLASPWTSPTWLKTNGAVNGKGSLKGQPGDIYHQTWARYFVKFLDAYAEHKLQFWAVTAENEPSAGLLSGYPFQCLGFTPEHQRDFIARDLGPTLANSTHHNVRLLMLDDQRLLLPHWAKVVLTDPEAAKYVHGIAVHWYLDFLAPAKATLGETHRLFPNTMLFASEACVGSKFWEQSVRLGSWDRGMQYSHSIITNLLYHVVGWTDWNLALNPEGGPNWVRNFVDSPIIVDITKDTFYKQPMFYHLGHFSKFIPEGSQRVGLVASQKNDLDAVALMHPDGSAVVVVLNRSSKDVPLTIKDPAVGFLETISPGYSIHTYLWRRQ

CC(C)Cc1ccc([C@H](C)C(=O)O)cc1
inactive: activity change, negative = inhibition ([1]; at 17.2 µM (top of the series)) -1.53% | activity change, negative = inhibition ([1]; at 38 µM (top of the series)) -1.91% and 13.2% | Potency [2] | activity change, negative = inhibition ([3]; at 17.2 µM (top of the series)) -2.57% | activity change, negative = inhibition ([3]; at 38 µM (top of the series)) -3.84% and 2.4% | activity, negative = inhibition ([4]; at 17.2 µM (top of the series)) -0.514% | activity, negative = inhibition ([4]; at 38 µM (top of the series)) -0.822% and 26.9% | Potency [5] > 46 µM and > 20.6 µM | Potency [6] > 46 µM and > 20.6 µM | Potency [7]

Nc1ccc(O)c(C(=O)O)c1
inactive: activity change, negative = inhibition ([1]; at 17.2 µM (top of the series)) 12.5% | Potency [2] | Potency [8] > 92 µM | Potency [9] > 92 µM | Potency [10] > 92 µM | Potency [11] > 92 µM | Potency [12] > 92 µM | Potency [13] > 92 µM | activity change, negative = inhibition [3, 21] -25.5% [at 17.2 µM] | activity, negative = inhibition ([4]; at 17.2 µM (top of the series)) -23.9% | Potency [5] > 20.6 µM | Potency [6] > 20.6 µM | Potency [7] | Potency [14] | Potency [15] | Potency [16] | Potency [17] | Potency [18] | activity change, negative = cytotoxicity [19] 10.5%

O=C(O)c1cc(=O)c2c(Cl)cc(Cl)cc2[nH]1
inactive: activity change, negative = inhibition ([1]; at 38 µM (top of the series)) -8.48% | Potency [2] | activity change, negative = inhibition [3, 21] 0.544% | activity, negative = inhibition ([4]; at 38 µM (top of the series)) 15.7% | Potency [5] > 46 µM | Potency [6] > 46 µM

C[N+]1(C)CCC(OC(=O)C(c2ccccc2)c2ccccc2)CC1
10 µM (active) and inactive: Potency [2]
inactive: activity change, negative = inhibition ([1]; at 38 µM (top of the series)) 10.3% | activity, negative = inhibition ([4]; at 38 µM (top of the series)) 22.3% | Potency [5] > 46 µM | Potency [6] > 46 µM | Potency [7]
active: activity change, negative = inhibition [3, 21] -75%

CN(C)c1nc(N)c(C(=O)N=C(N)N)nc1Cl
inactive: activity change, negative = inhibition ([1]; at 38 µM (top of the series)) 10.7% | activity change, negative = inhibition [3, 21] -15.7% | activity, negative = inhibition ([4]; at 38 µM (top of the series)) 19% | Potency [5] > 46 µM
active: Potency [2] 1 µM

Clc1ccc(N2CCN(Cc3c[nH]c4ncccc34)CC2)cc1
inactive and 15.8 µM (active): Potency [2]
inactive: activity change, negative = inhibition ([1]; at 38 µM (top of the series)) -4.78% | activity change, negative = inhibition [3, 21] -18.8% | activity, negative = inhibition ([4]; at 38 µM (top of the series)) -44.5% | Potency [5] > 46 µM

CN1[C@@H]2CC[C@H]1CC(OC(c1ccccc1)c1ccccc1)C2 (stereo not given in full)
inactive: Potency [20] > 11.4 µM | activity change, negative = inhibition ([1]; at 7.69 µM (top of the series)) 12.3% | Potency [2] | activity, negative = inhibition ([4]; at 7.69 µM (top of the series)) 0.0599% | activity, negative = inhibition ([4]; at 38 µM (top of the series)) -14.8% | Potency [5] > 46 µM | Potency [7]
active: activity change, negative = inhibition [3, 21] -83.5% [at 7.69 µM]
